Test results taken from PubChem BioAssay (NCI).
This is part of a sample that, as a whole, favours compounds with a hit. Of some 83,000 tested, about 20% had one in any assay.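 Growth was measured after 48 h exposure to one concentration of compound in 96-well plates. Values under 10 count as active.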 Values without a mark were called inactive. The source made the active and inactive calls.

Tests used:
Experiment in all cases: NCI-60 one-dose screen, 48 h (100 = growth as untreated, 0 = no growth, -100 = all killed)
Settings in all cases: 10 µM unless noted
NCI-H23 lung = test system: NCI-H23 lung
NCI-H226 lung = test system: NCI-H226 lung
NCI-H322M lung = test system: NCI-H322M lung
HOP-62 NSCLC = test system: HOP-62 NSCLC
NCI-H460 lung = test system: NCI-H460 lung
HOP-92 NSCLC = test system: HOP-92 NSCLC
NCI-H522 lung = test system: NCI-H522 lung
A549/ATCC NSCLC = test system: A549/ATCC NSCLC
786-0 renal = test system: 786-0 renal
COLO 205 colon = test system: COLO 205 colon
DU-145 prostate = test system: DU-145 prostate
K-562 leukemia = test system: K-562 leukemia
MALME-3M melanoma = test system: MALME-3M melanoma
MDA-MB-231 breast = test system: MDA-MB-231 breast
RXF 393 renal = test system: RXF 393 renal
SF-268 CNS = test system: SF-268 CNS
SF-539 CNS = test system: SF-539 CNS
UACC-257 melanoma = test system: UACC-257 melanoma
M14 melanoma = test system: M14 melanoma
SF-295 CNS = test system: SF-295 CNS

`COc1ccc(C2Nc3c(c(C(C)(C)C)nn3-c3ccccc3)C(=O)CS2)cc1` (stereo not drawn) was tested. Which growth (NCI-H23 lung) did it give?
The growth was 99.6%.

What about the growth (NCI-H226 lung) of the same compound?
The growth was 98.2%.

And the growth (NCI-H322M lung)?
Its growth is 104%.

And the growth (HOP-62 NSCLC)?
The growth was 106%.

What about the growth (NCI-H460 lung) of the same compound?
Its growth is 106%.

What about the growth (HOP-92 NSCLC) of the same compound?
The growth was 91.7%.

And the growth (NCI-H522 lung)?
The growth was 84.5%.

And the growth (A549/ATCC NSCLC)?
Its growth is 89.3%.

What about the growth (786-0 renal) of the same compound?
The growth was 113%.

What about the growth (COLO 205 colon) of the same compound?
The growth was 103%.

What about the growth (DU-145 prostate) of the same compound?
The growth was 101%.

What about the growth (K-562 leukemia) of the same compound?
Its growth is 98.5%.

What about the growth (MALME-3M melanoma) of the same compound?
The growth was 98%.

What about the growth (MDA-MB-231 breast) of the same compound?
Its growth is 94.2%.

And the growth (RXF 393 renal)?
Its growth is 103%.

What about the growth (SF-268 CNS) of the same compound?
Its growth is 98%.

What about the growth (SF-539 CNS) of the same compound?
The growth was 109%.

What about the growth (UACC-257 melanoma) of the same compound?
Its growth is 101%.

What about the growth (M14 melanoma) of the same compound?
The growth was 112%.

`COc1ccc(Nc2c3c4c(cccc4[nH]c2=O)C(=O)c2ccccc2-3)cc1` was tested. Which growth (NCI-H23 lung) did it give?
The growth was 4.11% (active).

What about the growth (NCI-H226 lung) of the same compound?
The growth was 17%.

And the growth (NCI-H322M lung)?
Its growth is 24.9%.

What about the growth (HOP-62 NSCLC) of the same compound?
Its growth is 28%.

And the growth (NCI-H460 lung)?
Its growth is -44.4% (active).

What about the growth (HOP-92 NSCLC) of the same compound?
Its growth is 15.5%.

And the growth (NCI-H522 lung)?
The growth was -20.4% (active).

What about the growth (A549/ATCC NSCLC) of the same compound?
Its growth is 20.6%.

What about the growth (786-0 renal) of the same compound?
The growth was 12.1%.

What about the growth (COLO 205 colon) of the same compound?
The growth was -64.5% (active).

What about the growth (DU-145 prostate) of the same compound?
The growth was -20.9% (active).

What about the growth (K-562 leukemia) of the same compound?
Its growth is -19% (active).

And the growth (MALME-3M melanoma)?
Its growth is 41.1%.

What about the growth (MDA-MB-231 breast) of the same compound?
Its growth is -20.5% (active).

What about the growth (SF-268 CNS) of the same compound?
Its growth is 21.4%.

What about the growth (SF-295 CNS) of the same compound?
Its growth is -52.4% (active).

What about the growth (SF-539 CNS) of the same compound?
Its growth is -31.3% (active).

What about the growth (UACC-257 melanoma) of the same compound?
Its growth is 64.1%.

What about the growth (M14 melanoma) of the same compound?
The growth was 11.7%.

How did the growth (NCI-H23 lung) turn out when `CCCCCCN(CCCCCC)C(=N)c1ccnc2ccccc12` was run?
The growth was 72.5%.

What about the growth (NCI-H226 lung) of the same compound?
The growth was 89.2%.

What about the growth (NCI-H322M lung) of the same compound?
Its growth is 76%.

And the growth (HOP-62 NSCLC)?
The growth was 100%.

And the growth (NCI-H460 lung)?
Its growth is 55.4%.

And the growth (HOP-92 NSCLC)?
The growth was 57.5%.

And the growth (NCI-H522 lung)?
The growth was 71.7%.

And the growth (A549/ATCC NSCLC)?
Its growth is 78.4%.

And the growth (786-0 renal)?
Its growth is 57%.

What about the growth (COLO 205 colon) of the same compound?
Its growth is -74.7% (active).

What about the growth (DU-145 prostate) of the same compound?
Its growth is 85.1%.

What about the growth (K-562 leukemia) of the same compound?
Its growth is 16.8%.

What about the growth (MALME-3M melanoma) of the same compound?
Its growth is 76.2%.

What about the growth (MDA-MB-231 breast) of the same compound?
Its growth is 58.1%.

And the growth (RXF 393 renal)?
Its growth is 70.3%.

What about the growth (SF-268 CNS) of the same compound?
The growth was 83.8%.

What about the growth (SF-539 CNS) of the same compound?
The growth was 79.7%.

What about the growth (UACC-257 melanoma) of the same compound?
Its growth is 69.9%.

And the growth (M14 melanoma)?
Its growth is 18.9%.

Which results are given for `C=C(C)[C@@H]1CC[C@]2(C(=O)OC)CC[C@]3(C)[C@H](CC[C@@H]4[C@@]5(C)C/C(=C/c6ccc(OC)cc6)C(=O)C(C)(C)[C@@H]5CC[C@]43C)[C@@H]12`?
growth (NCI-H23 lung): 84.8%; growth (NCI-H226 lung): 97.2%; growth (NCI-H322M lung): 106%; growth (HOP-62 NSCLC): 99.9%; growth (NCI-H460 lung): 101%; growth (HOP-92 NSCLC): 77.9%; growth (NCI-H522 lung): 78.8%; growth (A549/ATCC NSCLC): 89.5%; growth (786-0 renal): 92.2%; growth (COLO 205 colon): 94.4%; growth (DU-145 prostate): 91.1%; growth (K-562 leukemia): 3.32% (active); growth (MALME-3M melanoma): 99.7%; growth (MDA-MB-231 breast): 108%; growth (RXF 393 renal): 66.9%; growth (SF-268 CNS): 90.7%; growth (SF-295 CNS): 99.9%; growth (SF-539 CNS): 90.3%; growth (UACC-257 melanoma): 104%; growth (M14 melanoma): 91%

With `Clc1ccc2c(NCCCCNc3nc(N4CCOCC4)nc4ccccc34)ccnc2c1` as the compound, how does the growth (NCI-H23 lung) read?
The growth was 59.7%.

What about the growth (NCI-H226 lung) of the same compound?
The growth was -43.4% (active).

What about the growth (NCI-H322M lung) of the same compound?
The growth was 26.4%.

What about the growth (HOP-62 NSCLC) of the same compound?
Its growth is -9.83% (active).

And the growth (NCI-H460 lung)?
Its growth is 4.54% (active).

And the growth (HOP-92 NSCLC)?
Its growth is 71.8%.

And the growth (NCI-H522 lung)?
Its growth is -25.6% (active).

And the growth (A549/ATCC NSCLC)?
The growth was 14.6%.

And the growth (786-0 renal)?
Its growth is -54.1% (active).

What about the growth (COLO 205 colon) of the same compound?
Its growth is -46.9% (active).

What about the growth (DU-145 prostate) of the same compound?
Its growth is 38.4%.

What about the growth (MALME-3M melanoma) of the same compound?
The growth was -58.7% (active).

What about the growth (MDA-MB-231 breast) of the same compound?
Its growth is -58.3% (active).

What about the growth (RXF 393 renal) of the same compound?
The growth was 86.3%.

And the growth (SF-268 CNS)?
The growth was 43%.

And the growth (SF-295 CNS)?
Its growth is -5.21% (active).

What about the growth (SF-539 CNS) of the same compound?
Its growth is -84.5% (active).

And the growth (UACC-257 melanoma)?
Its growth is 84.9%.

And the growth (M14 melanoma)?
Its growth is -66.2% (active).

`Clc1ccc2nc3nc4ccc[nH]c4cc3c2c1` was tested. Which growth (NCI-H23 lung) did it give?
Its growth is 73.7%.

What about the growth (NCI-H226 lung) of the same compound?
Its growth is 83.8%.

What about the growth (NCI-H322M lung) of the same compound?
Its growth is 65.1%.

And the growth (HOP-62 NSCLC)?
Its growth is 89.7%.

And the growth (NCI-H460 lung)?
Its growth is 54.4%.

And the growth (HOP-92 NSCLC)?
Its growth is 105%.

And the growth (NCI-H522 lung)?
Its growth is 81.1%.

And the growth (A549/ATCC NSCLC)?
Its growth is 79.2%.

What about the growth (786-0 renal) of the same compound?
The growth was 105%.

And the growth (COLO 205 colon)?
The growth was 98.9%.

What about the growth (DU-145 prostate) of the same compound?
The growth was 100%.

And the growth (MALME-3M melanoma)?
Its growth is 87.2%.

And the growth (MDA-MB-231 breast)?
The growth was 99.6%.

And the growth (RXF 393 renal)?
The growth was 116%.

What about the growth (SF-268 CNS) of the same compound?
Its growth is 97.9%.

And the growth (SF-295 CNS)?
Its growth is 101%.

What about the growth (SF-539 CNS) of the same compound?
The growth was 83.7%.

What about the growth (UACC-257 melanoma) of the same compound?
The growth was 85.8%.

And the growth (M14 melanoma)?
Its growth is 106%.

With `NC(=NC1C2CC3CC(C2)CC1C3)Nc1ccc(I)cc1` (stereo not drawn) as the compound, how does the growth (NCI-H23 lung) read?
Its growth is 15.4%.

What about the growth (NCI-H226 lung) of the same compound?
Its growth is 84.7%.

What about the growth (NCI-H322M lung) of the same compound?
The growth was 15.7%.

And the growth (HOP-62 NSCLC)?
Its growth is 12.9%.

What about the growth (NCI-H460 lung) of the same compound?
The growth was 55.2%.

And the growth (HOP-92 NSCLC)?
Its growth is 31.1%.

What about the growth (NCI-H522 lung) of the same compound?
The growth was 42.4%.

And the growth (A549/ATCC NSCLC)?
Its growth is 26.1%.

What about the growth (786-0 renal) of the same compound?
The growth was 61%.

What about the growth (COLO 205 colon) of the same compound?
The growth was -70.3% (active).

What about the growth (DU-145 prostate) of the same compound?
The growth was 20.4%.

And the growth (MALME-3M melanoma)?
Its growth is -17% (active).

What about the growth (MDA-MB-231 breast) of the same compound?
Its growth is 41.8%.

And the growth (RXF 393 renal)?
The growth was 85.8%.

What about the growth (SF-268 CNS) of the same compound?
The growth was 40.7%.

What about the growth (SF-295 CNS) of the same compound?
Its growth is 10.7%.

What about the growth (SF-539 CNS) of the same compound?
Its growth is 32%.

And the growth (UACC-257 melanoma)?
The growth was 0.379% (active).

And the growth (M14 melanoma)?
The growth was 2.98% (active).

How did the growth (NCI-H23 lung) turn out when `COc1nc2c(c(=O)n1C)CN(Cc1ccccc1)C=N2` was run?
The growth was 103%.

And the growth (NCI-H226 lung)?
Its growth is 109%.

And the growth (NCI-H322M lung)?
The growth was 128%.

What about the growth (HOP-62 NSCLC) of the same compound?
Its growth is 94.2%.

What about the growth (NCI-H460 lung) of the same compound?
Its growth is 116%.

What about the growth (HOP-92 NSCLC) of the same compound?
Its growth is 21.2%.

What about the growth (NCI-H522 lung) of the same compound?
The growth was 95.1%.

What about the growth (A549/ATCC NSCLC) of the same compound?
The growth was 87.6%.

What about the growth (786-0 renal) of the same compound?
Its growth is 103%.

What about the growth (COLO 205 colon) of the same compound?
Its growth is 107%.

And the growth (DU-145 prostate)?
The growth was 114%.

What about the growth (K-562 leukemia) of the same compound?
Its growth is 93.2%.

And the growth (MDA-MB-231 breast)?
Its growth is 119%.

What about the growth (RXF 393 renal) of the same compound?
The growth was 109%.

And the growth (SF-268 CNS)?
The growth was 106%.

And the growth (SF-295 CNS)?
Its growth is 109%.

What about the growth (SF-539 CNS) of the same compound?
Its growth is 116%.

What about the growth (UACC-257 melanoma) of the same compound?
Its growth is 94.9%.

What about the growth (M14 melanoma) of the same compound?
The growth was 101%.
